An excerpt weighted towards active compounds, which were near 2.9% of everything screened.
D3 ag – agonists of human D3 dopamine receptor; 410,000 compounds, 0.58% hits; max activation, %; D3R DiscoveRx beta-arrestin cells, luminescence, 90 min; in the data active = max activation above about 30%
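Agonist mode: compounds and dopamine controls were applied to plated cells for 90 min at 37 degrees C after an overnight attachment at 1500 cells/well. Luminescent read-out followed 30 - 60 minutes at room temperature with DiscoveRx detection reagent.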
DRD3 antagonist – D3 dopamine receptor (human) antagonism; AID 652054; P35462; 360,000 compounds, 2.5% hits; D3R cells, DiscoveRx beta-arrestin luminescence, antagonist mode; active compounds read low; max response, negative = inhibition, %; in the data active = max response below about -50%; inconclusive = no clear call, values can overlap the other calls
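Cells expressing the human receptor were seeded at 1500 cells/well, incubated overnight at 37 degrees C in 5% CO2, then exposed to library compounds with dopamine controls for 90 minutes at 37 degrees C before luminescent detection.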
TRPML1 blocker – inhibitors of human TRPML1 channel; Q9GZU1; TRPML1-inducible cells, Ca2+ dye fluorescence, FDSS; active compounds read low; inhibition of EC80 agonist-evoked calcium signal; activity change, negative = inhibition, % (no concentration beside the values); 390,000 compounds, 0.02% hits; in the data active = activity change below about -50%; inconclusive = between about -30% and that limit;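 note: stimulus is agonist 54-4 at its EC80 concentration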
Target sequence (Q9GZU1 whole entry, looked up): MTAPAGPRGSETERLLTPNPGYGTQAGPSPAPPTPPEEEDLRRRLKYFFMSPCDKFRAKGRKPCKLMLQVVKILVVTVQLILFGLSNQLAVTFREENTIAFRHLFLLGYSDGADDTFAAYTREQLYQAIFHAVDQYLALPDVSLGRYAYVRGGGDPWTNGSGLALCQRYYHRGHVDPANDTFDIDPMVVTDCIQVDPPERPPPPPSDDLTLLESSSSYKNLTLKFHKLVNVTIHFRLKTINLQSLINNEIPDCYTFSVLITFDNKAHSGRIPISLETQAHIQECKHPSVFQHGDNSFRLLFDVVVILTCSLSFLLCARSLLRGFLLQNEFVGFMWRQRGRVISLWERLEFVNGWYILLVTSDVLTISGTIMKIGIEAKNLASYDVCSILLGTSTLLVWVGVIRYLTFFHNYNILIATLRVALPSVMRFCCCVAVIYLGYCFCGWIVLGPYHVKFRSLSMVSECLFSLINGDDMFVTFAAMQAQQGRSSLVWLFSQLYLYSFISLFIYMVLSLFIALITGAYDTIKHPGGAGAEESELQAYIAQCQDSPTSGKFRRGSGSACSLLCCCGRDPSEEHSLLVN
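TRPML1-DL cells, Tet-induced overnight (~16 h, 37 °C) at 1,500 cells/well, were loaded with Ca8 no-wash dye plus quencher for 45-90 min at room temperature. Compounds were pinned during FDSS kinetic reading; agonist 54-4 at EC80 (4 uM final) then added.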
TRPML1 agonist – activates the human TRPML1 channel; TRPML1-expressing cells, Ca2+ dye fluorescence, FDSS; 410,000 compounds, 0.12% hits; activation, % (concentration not given with the values); Q9GZU1; in the data active = activation above about 50%; inconclusive = mostly about 30% to 49%
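Cells: TRPML1-DL, 1X Tet inducer, ~16 h at 37 degrees C/5% CO2. Dye: ABD Ca8 no-wash + quencher, 45-90 min RT. Read: 10 s baseline, compound add, 110 s agonist phase; 54-4 EC80 (4uM final), 110 s antagonist phase.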
Large screens that a line does not name were inactive.

COc1ccccc1N1CCN(CCCN=C2CC(=O)N(C)C(=O)N2C)CC1	DRD3 antagonist -56
NS(=O)(=O)c1ccc(-c2ccc(/C=C3\NC(=S)NC3=O)o2)cc1	D3 ag 43
C=C1C=C(C(F)F)n2ncc(C(=O)NCc3ccc(F)cc3)c2N1	none (no result: D3 ag, DRD3 antagonist, TRPML1 blocker)
O=[N+]([O-])c1cccc(/C=C/c2ccccc2)c1	none (no result: D3 ag, DRD3 antagonist, TRPML1 blocker)
Cc1ccc(-c2[nH]ncc2CNCc2ccc(CN(C)C)cc2)cc1	none (no result: D3 ag, DRD3 antagonist, TRPML1 blocker)
C=CCNC(=O)/C(C#N)=C/c1c(N2CCN(c3cccc(Cl)c3)CC2)nc2c(C)cccn2c1=O	DRD3 antagonist -59
O=C1C=CC(=O)N1	DRD3 antagonist -83
CNc1nc(Oc2ccc3sc(C)nc3c2)c2sccc2n1	none
O=c1oc2ccccc2c(Nc2ccc3ccccc3c2)c1[N+](=O)[O-]	DRD3 antagonist -85.7
Nc1nc(O)c(N=Nc2ccc(S(N)(=O)=O)cc2)c(=O)[nH]1	none
CCOC(=O)C1CCCN(C(=O)c2ccc3c(c2)sc2nc(-c4cccc(OC)c4)cn23)C1 (configuration not stated)	none (no result: DRD3 antagonist)
C[C@H](CO)N1C[C@H](C)[C@H](CN(C)Cc2ccncc2)Oc2ncc(C#CC3CC3)cc2C1=O	DRD3 antagonist -56
COc1ccc2c3c([nH]c2c1)[C@H]1C[C@H]2[C@H](C[C@@H](O)[C@H](OC)[C@H]2C(=O)O)CN1CC3	none
O=C1C(Cc2ccccc2)Nc2ncnc(N3CCN(c4ccccc4)CC3)c2N1Cc1ccc(Cl)cc1 (configuration not stated)	DRD3 antagonist -128
CCOC(=O)C1=C(C)N(c2ccc(OC)cc2)C(=O)/C1=C\c1ccc(O)c(OCC)c1	none
Cc1cc(S(=O)(=O)NCc2ccc(N3CCN(C)CC3)cc2)c(C)s1	DRD3 antagonist -62.6
Cc1ccc(CNc2ccc3cc(S(=O)(=O)N4CCCCC4)ccc3n2)cc1	none (no result: DRD3 antagonist)
CCOC(=O)C1CCCN(C(=O)c2cc3nc(-c4cccc(OC)c4)cc(C(F)(F)F)n3n2)C1 (configuration not stated)	D3 ag 52
CCc1cc2c(cc3c(=O)n(CC(=O)N4CCCCC4)nc(CC)n32)s1	none (no result: DRD3 antagonist)
COc1ccc(C(CNC(=O)c2cccc(S(=O)(=O)N3CCCCC3)c2)N2CCCC2)cc1 (configuration not stated)	DRD3 antagonist -51
Cc1ccccc1NC(=O)c1sc2nc(-c3ccncc3)ccc2c1N	none (no result: DRD3 antagonist)
COc1ccc(S(=O)(=O)/N=C2\C=C(Nc3ccc(O)cc3)C(=O)c3ccccc32)cc1	DRD3 antagonist -80
CCC(Sc1nnc(C)n2c1cc1occc12)C(=O)Nc1ccccc1F (configuration not stated)	none (no result: DRD3 antagonist)
Cc1nn(CC(=O)NCCCN2CCC(Cc3ccccc3)CC2)c(=O)c2cc(-c3ccccc3)nn12	DRD3 antagonist -88
COCc1cc(C)[nH]c(=O)c1C#N	DRD3 antagonist -53
COc1cc2c(cc1OC)C(=Cc1ccc(N(C)C)cc1)C=C2	D3 ag 33
COc1ccc2c(c1)c1c(c(=O)n(CCc3ccccc3)c(=O)n1Cc1cccc(F)c1)n2C	none (no result: DRD3 antagonist)
O=C(NCC1CCN(Cc2cccc(Cl)c2)CC1)Nc1cc(Cl)ccc1Cl	none (no result: DRD3 antagonist)
Cc1ccc(C)c(Cn2cnc3ccccc3c2=O)c1	none (no result: DRD3 antagonist)
COc1ccc(-c2cn(CCC(=O)O)c(-c3ccc(Cl)nc3)n2)cc1	D3 ag 52
CC(=O)c1ccc(NC(=O)c2cccc(NC(=O)N3CCSc4ncccc43)c2)cc1	none (no result: DRD3 antagonist)
O=C(O)c1cccc(N2C(=O)c3ccc4c5c(ccc(c35)C2=O)C(=O)N(c2cccc(C(=O)O)c2)C4=O)c1	DRD3 antagonist -107
CN1CCC(=C2c3ccccc3Sc3ccccc32)CC1	DRD3 antagonist -108
CC12CCC(=O)N1C(C(=O)Nc1nccs1)CS2 (configuration not stated)	D3 ag 79
Cc1nc2ccccc2n1CCc1nc2c3ccccc3nc(SCc3ccc(C#N)cc3)n2n1	none (no result: DRD3 antagonist)
NC(=O)CC(NC(=O)Cc1ccc(Br)cc1)c1ccc(N2CCC(Br)CC2)c([N+](=O)[O-])c1 (configuration not stated)	none
COc1cc2c(NC3CCN(C(C)C)CC3)nc(N3CCCN(C)CC3)nc2cc1OCCCN(C)C	none (no result: D3 ag, DRD3 antagonist, TRPML1 blocker)
COCCn1c(SCCN2CCCCC2)nc2ccccc2c1=O	DRD3 antagonist -65
Oc1ccc2nnc3c(Br)cnn3c2c1	TRPML1 agonist 87
Cn1c(=O)n(CCc2ccccc2)c(=O)c2c1nc1n2CCN1c1ccc(Cl)cc1	none (no result: DRD3 antagonist)
COc1ccc(CCC(=O)NNC(=O)Nc2cccc(Cl)c2)cc1	none
CC(=O)Nc1cc[n+](C(C)C(=O)c2ccc(Cl)cc2)cc1 (configuration not stated)	DRD3 antagonist -87
CN(CC1CCCN(CCc2cccc(C(F)(F)F)c2)C1)C(=O)c1ccco1 (configuration not stated)	DRD3 antagonist -63
O=[N+]([O-])c1ccc(O)c(C=NN2CCCCC2)c1	DRD3 antagonist -76
N#CC(C#N)=c1ccc2c(c1)NC1(CCCCC1)N=2	DRD3 antagonist -78
Cc1ccc(CNCc2ccccc2Cl)cc1	DRD3 antagonist -67
Cc1ccccc1C(=O)NC1CC2CCC(C1)N2Cc1ccccc1 (configuration not stated)	DRD3 antagonist -86
CCOc1ccc(C(=O)N2CCC(c3ccncc3)CC2)cc1	none (no result: DRD3 antagonist)
Cc1ccc(S(=O)(=O)N2CCN(c3nc(-n4cccn4)nc4ccccc34)CC2)cc1	none (no result: D3 ag, DRD3 antagonist, TRPML1 blocker)
O=C(C[n+]1c(Cl)cc(Cl)c2ccccc21)c1ccccc1	none (no result: D3 ag, DRD3 antagonist, TRPML1 blocker)
COc1ccc(Cn2nnnc2C(c2ccccn2)N2CCN(c3ccc(O)cc3)CC2)cc1 (configuration not stated)	none (no result: D3 ag, DRD3 antagonist, TRPML1 blocker)
CN(c1ccccc1)S(=O)(=O)c1ccc(C(=O)NCC(c2ccco2)N2CCCCC2)cc1 (configuration not stated)	DRD3 antagonist inconclusive
C=C(CCC(=O)c1ccccc1)C(=O)c1ccccc1	DRD3 antagonist -53.8
CCN1CCN(S(=O)(=O)c2ccc(Cl)c(C(=O)Nc3ccccc3N3CCCCC3)c2)CC1	TRPML1 agonist 100
O=S(=O)(Nc1cc(Br)cc2cccnc12)c1ccccc1	none (no result: D3 ag, DRD3 antagonist)
Cc1ccc(S(=O)(=O)Nc2ccc3c(c2)nc(CCN2CCCCC2)n3C)cc1	DRD3 antagonist -78.9
CC1CN(CCCCSc2ccccc2)CC(C)O1 (configuration not stated)	none (no result: TRPML1 blocker, TRPML1 agonist)
Cc1ccc(NC(=O)C2(C)CCN2C(=O)CC(c2ccccc2)c2ccccc2)cc1 (configuration not stated)	D3 ag 67 (no result: TRPML1 blocker)

Bioassay records from PubChem BioAssay.
